Test results as given in PubChem BioAssay (NCATS).
Inconclusive results are not listed. Where a call stands in place of a potency, no number is given. Calls of active or inactive are those of the source. Calls follow the shape of the dose curve; as a rule, active = well fitted cell-killing curve with a large enough effect; inconclusive = small, poorly fitted or top-dose-only effect, or effect the other way; inactive = no such curve, though single readings can be large or run the other way.

Assays:
[1] = Quantitative High-Throughput drug screen in 47 multiple myeloma cell lines against the NCATS MIPE library collection: FR4_PLB cell viability assay (AID 1918924; also: nearly all actives have a fitted effect of over 35% in size); details: FR4_PLB myeloma cells viability, CellTiter-Glo ATP, 48 h; series mostly up to 45.8 µM
Outline: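 qHTS of the MIPE 4.0 collection: 500 myeloma cells/well, 48 h drug exposure at 37C in 5% CO2, then CellTiter-Glo for 5 min at room temperature before luminescence reading.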

[2] = Quantitative High-Throughput drug screen in 47 multiple myeloma cell lines against the NCATS MIPE library collection: Delta47_JCRB cell viability assay (AID 1918925; also: nearly all actives have a fitted effect of over 45% in size); details: Delta47 myeloma viability, CellTiter-Glo ATP, 48 h; series mostly up to 45.8 µM
Outline: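 Myeloma cells (500 per well) were exposed to MIPE 4.0 compounds by pin transfer and incubated 48 hours at 37C, 5% CO2. Viability was read as ATP by CellTiter-Glo luminescence, normalised to DMSO (100%) and media-only (0%) wells.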
Potency is read from the fitted curve at half-maximal effect.

Compound | Potency [1] | Potency [2]
O=C(O)C1=CO[C@@H](O[C@@H]2O[C@H](CO)[C@H](O)[C@H](O)[C@H]2O)[C@@H]2C(CO)=CC[C@H]12 | inactive | 
COc1ccc(C=CC(=O)Nc2ccccc2C(=O)O)cc1OC | inactive | 
CCNC(=O)CCCC=CC[C@@H]1[C@H](C=CC(O)CCc2ccccc2)[C@@H](O)C[C@@H]1O (some centres not stated) | inactive | inactive
CCCCCCOC(=O)N=C(N)c1ccc(NCc2nc3cc(C(=O)N(CCC(=O)OCC)c4ccccn4)ccc3n2C)cc1 | 23.5 µM (active) | 16.6 µM (active)
NC(=O)c1ncn([C@@H]2O[C@H](CO)[C@@H](O)[C@@H]2O)n1 | inactive | inactive
CCCCCOC(=O)Nc1nc(=O)n([C@@H]2O[C@H](C)[C@@H](O)C2O)cc1F (some centres not stated) | inactive | inactive
O=c1[nH]c(=O)n([C@H]2C[C@@H](O)[C@@H](CO)O2)cc1I | inactive | inactive
C[C@H]1O[C@@H](n2cc(F)c(=O)[nH]c2=O)[C@H](O)[C@H]1O | inactive | 14.8 µM (active)
CC[C@H]1OC(=O)[C@H](C)[C@@H](O[C@H]2C[C@@](C)(OC)[C@@H](O)[C@H](C)O2)[C@H](C)[C@@H](O[C@@H]2O[C@H](C)C[C@H](N(C)C)[C@H]2O)[C@](C)(O)C[C@H](C)C(=NOCOCCOC)[C@H](C)[C@@H](O)[C@]1(C)O | inactive | inactive
C[C@H]1[C@H](O)O[C@@H]2O[C@@]3(C)CC[C@@H]4[C@H](C)CC[C@@H]1[C@@]24OO3 | 6.62 µM (active) | 5.9 µM (active)
CN(CC=CC#CC(C)(C)C)Cc1cccc2ccccc12 | inactive | inactive
N#CC(=C1Nc2ccccc2S1)c1ccnc(OCc2ccc(CN3CCOCC3)cc2)n1 | 23.5 µM (active) | 7.43 µM (active)
CON(C)C(=O)N1N=C(c2cc(F)ccc2F)S[C@]1(CCCN)c1ccccc1 | inactive | inactive
C[C@]12CCC3=C4CCC(=O)C=C4CC[C@@H]3[C@H]1CC[C@@]2(O)CC#N | inactive | inactive
Fc1ccc(C(c2ccc(F)cc2)N2CCN(CC=Cc3ccccc3)CC2)cc1 | inactive | inactive
O=C(Nc1ccccc1)Nc1ccc(-c2ccc(C(=O)[C@H]3CCC[C@H]3C(=O)O)cc2)cc1 | inactive | inactive
O=C1NC(=O)C(=Cc2ccc(-c3ccc(F)cc3O)o2)S1 | inactive | 0.418 µM (active)
O=C(Nc1ncc(SCCN2CCCC2)s1)[C@]1(c2ccc(S(=O)(=O)C3CC3)cc2)C[C@@H]1C1CCCCC1 | 18.7 µM (active) | 14.8 µM (active)
CC(C)=CCCC(C)=CCCC(C)=CCCC(C)=CCCC(C)=CCCC(C)=CCCC(C)=CCCC(C)=CCCC(C)=CCO | inactive | inactive
CC(=O)OCC(=O)[C@@]12OC(C)(C)O[C@H]1C[C@H]1[C@@H]3C[C@H](F)C4=CC(=O)C=C[C@]4(C)[C@@]3(F)[C@@H](O)C[C@@]12C | inactive | inactive
CC(O)=C(C#N)C(=O)Nc1ccc(C(F)(F)F)cc1 | 16.6 µM (active) | 18.7 µM (active)

Compound | Potency [1] | Potency [2]
COc1cc(CNC(=O)CCCCC=CC(C)C)ccc1O | inactive | inactive
CN[C@H]1[C@@H](O[C@@H]2[C@H](O[C@@H]3[C@@H](O)[C@@H](O)[C@@H](N=C(N)N)[C@@H](O)[C@@H]3N=C(N)N)O[C@H](C)[C@@]2(O)C=O)O[C@@H](CO)[C@@H](O)[C@H]1O | inactive | inactive
O=C(c1ccc(F)c(F)c1Nc1ccc(I)cc1F)N1CC(O)([C@H]2CCCCN2)C1 | 20.9 µM (active) | 20.9 µM (active)
CCOC(=O)[C@H](CCc1ccccc1)N[C@@H](C)C(=O)N1CCCC1C(=O)O (some centres not stated) | inactive | inactive
N=C1SC(=Cc2ccc(-c3ccc4c(c3)C(=O)NC4=O)o2)C(=O)N1c1ccc(Br)cc1 | 3.32 µM (active) | inactive
CN(C)S(=O)(=O)c1ccc2c(c1)C(=Cc1cc3c([nH]1)CCCC3)C(=O)N2 | 2.35 µM (active) | 2.96 µM (active)
OC1CCC(Nc2ncc3nc(Nc4c(F)cc(F)cc4F)n([C@@H]4CCOC4)c3n2)CC1 (some centres not stated) | inactive | 8.33 µM (active)
Cc1[nH]c(C=C2C(=O)Nc3ccc(S(=O)(=O)N(C)c4cccc(Cl)c4)cc32)c(C)c1C(=O)N1CCN(C)CC1 | 26.4 µM (active) | 14.8 µM (active)
NC(N)=Nc1nc(CSCCC(N)=NS(N)(=O)=O)cs1 | inactive | 10.5 µM (active)
CC(=O)O[C@]1(C(C)=O)CC[C@H]2[C@@H]3C=C(Cl)C4=CC(=O)[C@@H]5C[C@H]5[C@]4(C)[C@@H]3CC[C@@]21C | inactive | 8.33 µM (active)
COc1ccc(-c2cc(=O)c3c(O)cc(O[C@@H]4O[C@H](CO[C@@H]5O[C@@H](C)[C@H](O)[C@@H](O)[C@@H]5O)[C@@H](O)[C@H](O)[C@@H]4O)cc3o2)cc1O | inactive | 14.8 µM (active)
CNC(=O)[C@H](CC1=CN=C2C=CCC=C12)NC(=O)[C@@H](CC(=O)NO)CC(C)C | inactive | 26.4 µM (active)
CCC(=C(c1ccc(O)cc1)c1ccc(OCCNC)cc1)c1ccccc1 | 26.4 µM (active) | 5.9 µM (active)
CC1(C)C(N(O)C(=O)Nc2ccc(Cl)cc2)N(c2ccc(Cl)cc2)C(=O)N1CC(=O)NN=CC=Cc1ccc([N+](=O)[O-])o1 (configuration not stated) | 13.2 µM (active) | 7.43 µM (active)
CCOC(=O)N1CCN([N+]([O-])=NOc2cc(ON=[N+]([O-])N3CCN(C(=O)OCC)CC3)c([N+](=O)[O-])cc2[N+](=O)[O-])CC1 | 4.69 µM (active) | 4.69 µM (active)
CCCCC[C@H](O)C=C[C@H]1[C@H](O)CC(=O)[C@H]1CCCCCCC(=O)O | inactive | inactive
COc1cc([C@H]2Oc3cc([C@H]4Oc5cc(O)cc(O)c5C(=O)[C@H]4O)ccc3O[C@H]2CO)ccc1O | 18.7 µM (active) | 13.2 µM (active)
O=c1[nH]c(=O)n([C@H]2C[C@@H](O)[C@@H](CO)O2)cc1C(F)(F)F | inactive | 5.26 µM (active)
CN(C)CCN(C)C(=O)c1ccc(NC(=O)Nc2ccc(-c3nc(N4CCOCC4)c4ccn(CC(F)(F)F)c4n3)cc2)cc1 | 0.0372 µM (active) | 0.0264 µM (active)
O=C(O)C1=NC(C(=O)O)CC(C=CN2c3cc(O)c(OC4OC(CO)C(O)C(O)C4O)cc3CC2C(=O)O)=C1 (configuration not stated) | inactive | inactive
CNC1[C@H](O)C(O[C@@H]2C(O)C(O[C@H]3O[C@H]([C@@H](C)NC)CC[C@H]3N)[C@@H](N)C[C@H]2N)OC[C@]1(C)O (some centres not stated) | inactive | inactive
